# Assays:
# Assay in all cases: DAPPL (digital affinity profiling via proximity ligation, sequencing); 10 mM Tris-HCl pH 7.5, 50 mM NaCl, 1 mM DTT, 4% glycerol, room temperature, 30 min; GST-TFs on glutathione beads, 16-mer random dsDNA library, 0.1% formaldehyde crosslink after washing; high values mean tight binding
# Conditions in all cases: protein: recombinant; tags: N-terminal GST; dsDNA, one strand shown
# FLI1 = molecular target: T1, FLI1 (Homo sapiens, UniProt Q01543 1-452)
# T1 sequence: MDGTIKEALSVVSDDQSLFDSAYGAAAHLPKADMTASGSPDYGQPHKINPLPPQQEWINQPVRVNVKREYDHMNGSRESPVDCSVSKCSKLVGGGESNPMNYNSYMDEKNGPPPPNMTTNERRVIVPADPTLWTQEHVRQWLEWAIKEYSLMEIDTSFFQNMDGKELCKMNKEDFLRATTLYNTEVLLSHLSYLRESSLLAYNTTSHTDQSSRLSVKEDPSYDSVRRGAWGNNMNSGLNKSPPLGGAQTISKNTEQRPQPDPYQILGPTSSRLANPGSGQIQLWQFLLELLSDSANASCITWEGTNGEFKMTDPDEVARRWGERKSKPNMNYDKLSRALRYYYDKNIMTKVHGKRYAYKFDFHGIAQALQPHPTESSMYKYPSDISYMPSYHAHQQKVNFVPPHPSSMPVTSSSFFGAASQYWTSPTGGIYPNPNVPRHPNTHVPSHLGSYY
# Procedure, shortened: (§1)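 GST fusions of human transcription factors were expressed in yeast and captured with glutathione beads. Once given DNA barcodes and pooled alongside a tag-only sample, they were incubated for 30 min at room temperature with 200 nmole of a random double-stranded 16-mer DNA library in Tris/NaCl/DTT/glycerol buffer, then washed, crosslinked (0.1% formaldehyde), proximity-ligated, PCR-amplified and sequenced on an Illumina NextSeq500. The binding signal of each hexamer is its read frequency for a factor divided by its frequency for the tag-only sample.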
# ELK1 = molecular target: T2, ELK1 (Homo sapiens, UniProt P19419 1-428)
# T2 sequence: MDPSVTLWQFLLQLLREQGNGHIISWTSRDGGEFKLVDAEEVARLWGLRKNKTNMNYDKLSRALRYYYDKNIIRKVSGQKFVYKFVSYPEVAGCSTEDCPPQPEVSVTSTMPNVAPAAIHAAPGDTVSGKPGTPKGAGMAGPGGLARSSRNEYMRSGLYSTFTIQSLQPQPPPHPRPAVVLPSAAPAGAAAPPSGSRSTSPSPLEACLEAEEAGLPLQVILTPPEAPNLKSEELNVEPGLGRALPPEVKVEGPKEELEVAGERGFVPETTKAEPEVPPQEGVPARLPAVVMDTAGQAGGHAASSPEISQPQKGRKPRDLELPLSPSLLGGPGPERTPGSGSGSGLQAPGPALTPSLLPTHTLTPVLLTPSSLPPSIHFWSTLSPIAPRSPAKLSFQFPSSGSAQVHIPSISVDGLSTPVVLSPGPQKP
# Procedure, shortened: as §1
# GABPA = molecular target: T3, GABPA (Homo sapiens, UniProt Q06546 1-454)
# T3 sequence: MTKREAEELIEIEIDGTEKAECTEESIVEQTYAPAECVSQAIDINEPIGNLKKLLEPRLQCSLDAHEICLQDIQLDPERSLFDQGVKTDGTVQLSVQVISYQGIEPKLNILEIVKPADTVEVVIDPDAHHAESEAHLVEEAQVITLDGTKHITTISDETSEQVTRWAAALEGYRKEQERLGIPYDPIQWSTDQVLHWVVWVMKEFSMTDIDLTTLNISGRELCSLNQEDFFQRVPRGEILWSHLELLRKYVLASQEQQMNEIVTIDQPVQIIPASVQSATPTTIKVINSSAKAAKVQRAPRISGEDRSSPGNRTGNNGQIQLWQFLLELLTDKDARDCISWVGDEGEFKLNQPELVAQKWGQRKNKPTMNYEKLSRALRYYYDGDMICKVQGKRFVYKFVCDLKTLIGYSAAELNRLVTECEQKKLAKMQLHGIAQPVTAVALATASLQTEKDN
# Procedure, shortened: as §1
# ERG = molecular target: T4, ERG (Homo sapiens, UniProt P11308 1-479)
# T4 sequence: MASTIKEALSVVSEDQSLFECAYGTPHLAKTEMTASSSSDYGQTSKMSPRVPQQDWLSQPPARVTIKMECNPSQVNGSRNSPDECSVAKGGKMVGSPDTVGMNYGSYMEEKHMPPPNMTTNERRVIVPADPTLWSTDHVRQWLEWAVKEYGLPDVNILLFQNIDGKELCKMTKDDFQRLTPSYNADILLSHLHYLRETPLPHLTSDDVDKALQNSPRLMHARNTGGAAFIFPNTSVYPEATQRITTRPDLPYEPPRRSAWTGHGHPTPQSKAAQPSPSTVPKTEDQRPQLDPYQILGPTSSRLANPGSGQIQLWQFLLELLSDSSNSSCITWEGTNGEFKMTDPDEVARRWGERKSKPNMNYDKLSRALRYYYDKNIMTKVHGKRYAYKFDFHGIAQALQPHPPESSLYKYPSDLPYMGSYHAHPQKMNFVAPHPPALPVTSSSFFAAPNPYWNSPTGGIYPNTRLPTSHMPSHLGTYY
# Procedure, shortened: as §1
# ELF1 = ELF1 (Homo sapiens, UniProt P32519 1-619)
# Procedure, shortened: as §1
# EHF = molecular target: T5, EHF (Homo sapiens, UniProt Q9NZC4 1-300)
# T5 sequence: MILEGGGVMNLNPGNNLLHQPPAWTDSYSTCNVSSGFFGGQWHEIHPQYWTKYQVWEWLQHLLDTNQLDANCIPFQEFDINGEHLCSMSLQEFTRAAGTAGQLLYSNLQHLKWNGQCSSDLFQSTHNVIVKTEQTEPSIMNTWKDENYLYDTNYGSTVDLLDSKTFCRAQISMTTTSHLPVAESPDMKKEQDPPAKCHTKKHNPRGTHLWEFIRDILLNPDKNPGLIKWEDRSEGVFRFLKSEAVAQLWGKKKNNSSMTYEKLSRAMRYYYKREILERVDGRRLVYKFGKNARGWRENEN
# Procedure, shortened: as §1
# SPI1 = SPI1 (Homo sapiens, UniProt P17947 1-270)
# Procedure, shortened: as §1
# SPIB = SPIB (Homo sapiens, UniProt Q01892 1-262)
# Procedure, shortened: as §1
# ELK3 = molecular target: T6, ELK3 (Homo sapiens, UniProt P41970 1-407)
# T6 sequence: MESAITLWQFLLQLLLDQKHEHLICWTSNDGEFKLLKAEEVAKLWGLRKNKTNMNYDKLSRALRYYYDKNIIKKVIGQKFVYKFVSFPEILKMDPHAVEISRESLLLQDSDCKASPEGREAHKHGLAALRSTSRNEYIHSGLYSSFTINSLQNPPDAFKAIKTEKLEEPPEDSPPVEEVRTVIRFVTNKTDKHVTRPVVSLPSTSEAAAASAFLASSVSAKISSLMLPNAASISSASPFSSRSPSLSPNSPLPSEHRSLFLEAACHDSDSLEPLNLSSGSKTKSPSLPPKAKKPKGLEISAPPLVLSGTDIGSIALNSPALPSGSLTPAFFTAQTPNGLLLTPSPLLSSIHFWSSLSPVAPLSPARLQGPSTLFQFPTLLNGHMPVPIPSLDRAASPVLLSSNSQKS
# Procedure, shortened: as §1
# Chain of SPIB (Q01892 whole entry): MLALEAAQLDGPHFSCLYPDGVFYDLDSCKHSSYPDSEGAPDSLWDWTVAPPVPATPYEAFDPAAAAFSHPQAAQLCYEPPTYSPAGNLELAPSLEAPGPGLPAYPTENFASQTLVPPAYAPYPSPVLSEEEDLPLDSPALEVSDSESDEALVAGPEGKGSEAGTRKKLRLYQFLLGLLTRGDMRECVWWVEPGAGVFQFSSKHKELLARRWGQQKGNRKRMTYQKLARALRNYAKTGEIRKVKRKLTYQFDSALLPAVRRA
# Chain of ELF1 (P32519 whole entry): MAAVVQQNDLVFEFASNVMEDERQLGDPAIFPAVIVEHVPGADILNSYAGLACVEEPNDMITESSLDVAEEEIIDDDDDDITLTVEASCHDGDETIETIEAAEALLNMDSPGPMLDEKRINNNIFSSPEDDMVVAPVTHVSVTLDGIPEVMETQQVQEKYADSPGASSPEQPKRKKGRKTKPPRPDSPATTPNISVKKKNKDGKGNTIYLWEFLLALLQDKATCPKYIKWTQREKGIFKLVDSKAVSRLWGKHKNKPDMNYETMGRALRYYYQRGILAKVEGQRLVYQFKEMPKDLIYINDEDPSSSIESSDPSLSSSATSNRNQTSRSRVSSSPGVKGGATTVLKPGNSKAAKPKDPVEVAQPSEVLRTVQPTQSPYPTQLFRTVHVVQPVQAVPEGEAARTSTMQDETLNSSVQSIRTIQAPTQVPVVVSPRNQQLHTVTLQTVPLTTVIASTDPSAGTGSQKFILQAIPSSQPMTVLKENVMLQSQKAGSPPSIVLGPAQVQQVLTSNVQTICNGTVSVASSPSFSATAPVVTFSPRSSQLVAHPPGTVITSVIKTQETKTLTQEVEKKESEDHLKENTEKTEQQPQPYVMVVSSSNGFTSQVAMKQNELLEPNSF
sequence,measurement,setting,value
CTCAAA,binding signal,FLI1,"1.2 fold enrichment (6-mer frequency, TF over GST control)"
same,binding signal,ELK1,"1.14 fold enrichment (6-mer frequency, TF over GST control)"
same,binding signal,GABPA,"1.16 fold enrichment (6-mer frequency, TF over GST control)"
same,binding signal,ERG,"1.13 fold enrichment (6-mer frequency, TF over GST control)"
same,binding signal,ELF1,"1.25 fold enrichment (6-mer frequency, TF over GST control)"
same,binding signal,EHF,"1.11 fold enrichment (6-mer frequency, TF over GST control)"
same,binding signal,SPI1,"1.29 fold enrichment (6-mer frequency, TF over GST control)"
same,binding signal,SPIB,"1.23 fold enrichment (6-mer frequency, TF over GST control)"
same,binding signal,ELK3,"1.15 fold enrichment (6-mer frequency, TF over GST control)"

# — PMC7862700, “An all-to-all approach to the identification of sequence-specific readers for epigenetic DNA modifications on cytosine”
